From PubChem
CYP2C19 inh = blocks human cytochrome P450 2C19. inhibition, % at 5 µM. CYP2C19 Supersomes, luciferin-H EGE luminescence, 30 min. hit rate 21% among 96,000. P33261;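 active = CYP2C19 inhibition above a set limit at 5 µM in the primary screen, cut at about 50% in these data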;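 also: plate controls were negative control wells for no effect and 2.5 mM tranylcypromine positive control for full effect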
CYP2C9 inhib = blocks human cytochrome P450 2C9 | inhibition, % at 5 µM | P11712 | AID 777 | hit rate 20% among 96,000 | CYP2C9 Supersomes, luciferin-H conversion, luminescence;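 active = blocking of liver enzyme CYP2C9 beyond about 50% at 5 µM, limit read from the data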
Target sequence (P11712 whole entry, looked up): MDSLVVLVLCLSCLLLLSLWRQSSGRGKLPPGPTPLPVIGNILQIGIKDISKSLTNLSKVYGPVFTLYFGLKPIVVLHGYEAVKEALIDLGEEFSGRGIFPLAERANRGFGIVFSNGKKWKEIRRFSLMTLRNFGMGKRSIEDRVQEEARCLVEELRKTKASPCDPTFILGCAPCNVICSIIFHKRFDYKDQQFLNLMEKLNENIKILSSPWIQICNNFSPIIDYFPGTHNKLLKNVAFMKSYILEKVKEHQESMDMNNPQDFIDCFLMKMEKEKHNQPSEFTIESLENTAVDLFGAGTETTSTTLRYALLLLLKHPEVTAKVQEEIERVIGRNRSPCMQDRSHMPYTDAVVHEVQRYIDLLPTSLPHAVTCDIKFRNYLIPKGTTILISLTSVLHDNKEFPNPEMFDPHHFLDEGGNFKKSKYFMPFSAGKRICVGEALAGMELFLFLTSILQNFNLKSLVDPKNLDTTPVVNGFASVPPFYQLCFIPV
CD11b adhes enh = CD11b/CD18-fibrinogen binding enhancement; AID 1499; P05107+P11215; hit rate 0.07% among 93,000; activation, % at 10 µM; K562 CD11b/CD18 adhesion to fibrinogen, ATPlite luminescence;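 active = 10 µM primary screen giving 50% or more activity, confirmed by 40% or more on retest at that dose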
CYP2C9 act = increases human cytochrome P450 2C9 activity | recombinant CYP2C9, luciferin-H conversion, luminescence; active compounds read high; factor 1 = untreated enzyme, 0 = blocked | hit rate 1.4% among 96,000 | activation factor at 5 µM;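 active = activation factor of 2 or more for CYP2C9 at a 5 µM dose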;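 also: 0 = sulfaphenazole-blocked wells and 1 = vehicle-only wells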
CD11b adhes inh = CD11b/CD18-fibrinogen binding inhibition; P05107+P11215; inhibition, % at 10 µM; K562 CD11b/CD18 adhesion to fibrinogen, ATPlite luminescence; Mn2+ added to activate the integrin; AID 1497; hit rate 0.54% among 93,000;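 active = primary inhibition of 50% or more at 10 µM, then 40% or more on retest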
CYP2C19 act = increases human CYP2C19 enzyme activity; P33261; activation factor at 5 µM; AID 1025; 96,000 tested, under 10 active; recombinant CYP2C19, luciferin-H EGE luminescence; active compounds read high; 0 = fully inhibited enzyme, 1 = untreated enzyme;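 active = activation factor of at least 2 at 5 µM in the primary screen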;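 also: 0 = wells with 2.5 mM tranylcypromine and 1 = vehicle-only wells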
* marks the source's active call; other numbers are inactive results; / = no result shown. Shown are actives, neighbours in structure and some others; about 28% of the full set was active somewhere.

SMILES	CYP2C19 inh	CYP2C9 inhib	CD11b adhes enh	CYP2C9 act	CD11b adhes inh	CYP2C19 act
COc1ccccc1CNC(=O)C(CC(C)C)NS(=O)(=O)c1ccc2c(c1)oc(=O)n2C (configuration not stated)	-2	0	-2	1	0	1
Cc1ccc(CC(=O)Nc2nc3ccccc3s2)cc1	14	34	/	0.7	/	0.9
CCn1c(Cn2nnc(-c3ccccc3)n2)nnc1SCc1ccc(Cl)c(Cl)c1	15	38	-4	0.6	30	0.9
Cc1sc2ncnc(SCC(=O)N3CCC(c4noc5ccc(F)cc45)CC3)c2c1C	65*	79*	-3	0.2	-5	0.4
COCCNC(=O)C1CCC(=O)N(c2ccc(OC)cc2)C1c1ccc(OC)c(OC)c1 (configuration not stated)	2	-2	-7	1	18	1
COc1cc(CN(C(=O)c2ccco2)c2ccc(C)cc2)ccc1O	21	49	5	0.5	2	0.8
CCN(CC)S(=O)(=O)c1ccc(Cc2ncc(C(F)(F)F)cc2Cl)s1	83*	59*	-3	0.4	-12	0.2
CCCCN(CCCC)c1nc2ccccc2nc1NS(=O)(=O)c1ccc(NC(C)=O)cc1	48	64*	1	0.4	-8	0.5
CN1CCCCc2c1[nH]c1ccccc1c2=O	0	-32	3	1.3	11	1
CC(=O)c1ccc(NC(=O)C2CCCN2S(=O)(=O)c2ccc(F)cc2)cc1 (configuration not stated)	66*	74*	0	0.3	-15	0.3
CCSc1nnc(-c2ccc(Cl)cc2Cl)o1	23	0	3	1	2	0.8
CC1CCCC(C)N1C(=O)CSc1nnc(NC(=O)c2cccs2)s1 (configuration not stated)	9	25	-2	0.7	-14	0.9
O=C(c1cccnc1)N1CCN(Cc2ccc3c(c2)OCO3)CC1	40	-12	1	1.1	9	0.6
O=c1c2ccccc2nc2n1C(CSCc1ccc(Cl)cc1)CS2 (configuration not stated)	75*	29	1	0.7	47	0.2
COc1cc(-c2nc3ccccn3c2/N=C/c2ccccc2)ccc1O	5	16	/	0.8	/	1
COc1ccccc1C(=O)Nc1ccc(N2CCCCC2)cc1	17	-282	-2	3.8*	-6	0.8
Cc1noc(C)c1CSc1nnnn1-c1ccc(Cl)cc1	99*	58*	1	0.4	2	0
O=C(C1CCN(S(=O)(=O)c2cccc3cccnc23)CC1)N1CCn2c1nc1ccccc12	40	-39	1	1.4	-10	0.6
O=C(CC12CC3CC(CC(C3)C1)C2)Nc1cccc2ncccc12	51*	27	0	0.7	2	0.5
COc1ccccc1N(CC(=O)Nc1ccc2c(c1)OCO2)S(=O)(=O)c1ccccc1	80*	100*	0	0	-12	0.2
COC(=O)CN(C#N)c1nc(SC)nc(N(C)C)n1	56*	-92	3	1.9	8	0.4
COc1ccccc1CNC(=O)C1CCN(S(=O)(=O)c2ccc3c(c2)OCCCO3)CC1	/	/	-2	/	3	/
O=C1CC(c2ccccc2)CC(O)=C1C=NC1CCCCC1 (configuration not stated)	-2	-7	-5	1.1	6	1
Cc1ccc2nc(/C(C#N)=C\c3cc(C)n(-c4cccc([N+](=O)[O-])c4)c3C)[nH]c2c1	48	84*	-4	0.2	-10	0.5
O=C(O)c1cc(S(=O)(=O)NCc2ccco2)c(Cl)cc1Cl	-12	-11	-8	1.1	0	1.1
SMILES	CYP2C19 inh	CYP2C9 inhib	CD11b adhes enh	CYP2C9 act	CD11b adhes inh	CYP2C19 act
CC(C)Cn1c(SCC#N)nc2ccccc2c1=O	23	28	0	0.7	-6	0.8
N#Cc1c(NC(=O)CSc2nnc(-c3ccccc3O)n2-c2ccccc2)sc2c1CCCC2	74*	67*	16	0.3	5	0.3
O=C(OCCN1C(=O)c2ccccc2C1=O)c1ccc(S(=O)(=O)N2CCCCCC2)cc1	42	82*	2	0.2	-11	0.6
O=C1NC2(CCc3ccccc32)C(=O)N1CCOc1ccc(Cl)cc1 (configuration not stated)	6	77*	-3	0.2	-4	0.9
CC(C)OC(=O)CN1C(=O)C(C)(C)Oc2ccc(C(=O)NC(C)(C)C)cc21	36	73*	2	0.3	-14	0.6
CC(=O)c1ccc(OC(=O)N(c2ccccc2)c2ccccc2)cc1	56*	70*	3	0.3	-1	0.4
CCOC(=O)C1=C(C)NC(C)=C(C(=O)OCC)C1C(=O)OCC(=O)N1CCC(C)CC1	12	35	/	0.7	/	0.9
COc1cccc(OC)c1-c1nn2c(-c3cc(-c4ccccc4)n[nH]3)nnc2s1	56*	57*	/	0.4	/	0.4
Cc1ccc(N2CCN(c3ccc(C)cc3)C2c2ccncc2)cc1	88*	71*	0	0.3	-7	0.1
CCOC(=O)c1[nH]c(C)c(/C(O)=C2\C(=O)C(=O)N(CCCN(C)C)C2c2cccnc2)c1C (configuration not stated)	-2	4	-1	1	-11	1
COc1ccc(C2N(C(=O)c3ccccc3)CCN2C(=O)c2ccccc2)cc1	69*	50	-3	0.5	-27	0.3
O=C(NCCc1ccccc1F)C1CCCN1S(=O)(=O)c1ccccc1 (configuration not stated)	79*	26	0	0.7	-13	0.2
CS(=O)(=O)N(CC(=O)Nc1ccc(C(N)=O)cc1)C1CCCCC1	8	17	4	0.8	-52	0.9
Cc1ccc(N(C(C)C(=O)O)S(=O)(=O)c2c(C)n[nH]c2C)cc1 (configuration not stated)	11	20	1	0.8	-5	0.9
Cc1ccc(O)c(-c2cc(C(F)(F)F)[nH]n2)c1	21	25	/	0.8	/	0.8
O=C(Cc1ccccc1[N+](=O)[O-])NCc1ccccc1Cl	47	-139	1	2.4*	2	0.5
FC(F)(F)C1=CC(c2ccccc2)=NCCN1	2	-3	-4	1	-12	1
CCN(CC)S(=O)(=O)c1ccc(NC(=O)COC(=O)CN2C(=O)c3ccccc3C2=O)cc1	33	81*	-6	0.2	-10	0.7
O=C(CCN1C(=O)c2cccnc2C1=O)NC1CCCCCC1	-3	-17	0	1.2	-30	1
CCOC(=O)c1c(C)[nH]c(C(=O)OCC(=O)N2CCN(S(=O)(=O)c3ccccc3)CC2)c1C	0	-3	-3	1	-18	1
Cc1cccc(NC(=O)CS(=O)(=O)c2c[nH]c3ccccc23)c1C	46	-39	-6	1.4	10	0.5
